# Screening data: PubChem, National Center for Advancing Translational Sciences (NCATS)
# Compounds with a hit are over-represented: about 1.4% of the library has one in this group of screens.
# BRCA1 expr up: increases BRCA1 expression; MCF7-BRCA1-FFLuc reporter, luminescence, 48 h; response scale: scaled: vehicle 0%, 10 µM genistein 100%; hit rate 1.1% among 380,000; Potency, µM (doses to about 46.1 µM), usual class: activators; also: nearly all actives have a fitted effect of over 80% in size
#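 MCF7-BRCA1-FFLuc, 2000 cells/well; 2 h attach, 37 °C/5% CO2; compound 48 h; luciferase substrate 15 min; luminescence end-point. Norm. to genistein 10 microM max activation and DMSO; concentration-response curves fitted.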
# USP1 inh: USP1/UAF1 (human) deubiquitinase inhibition. O94782. recombinant USP1/UAF1, Ub-Rhodamine cleavage fluorescence. Potency, µM (highest dose often 57.1 µM), most hits filed as inhibitors. hit rate 0.23% among 390,000; also: nearly all actives have a fitted effect of over 60% in size
#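 USP1/UAF1 complex (1 nM) preincubated 15 min at room temperature with compound, then Ub-Rho substrate (150 nM final) added. Kinetic fluorescence at 480/540 nm over 6 reads at 60 s intervals; 50 mM HEPES pH 7.8, 0.5 mM EDTA, 0.1 mg/ml BSA, 1 mM TCEP, 0.01% Tween-20.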
# EPAC1 antag: antagonists of human EPAC1 | O95398 | Potency, µM (highest dose often 115 µM), actives largely listed as inhibitors | EPAC1 GEF assay, Rap1b-BODIPY-GDP exchange fluorescence | hit rate 0.14% among 360,000; also: nearly all actives have a fitted effect of over 50% in size
# Target sequence (O95398 whole entry, looked up): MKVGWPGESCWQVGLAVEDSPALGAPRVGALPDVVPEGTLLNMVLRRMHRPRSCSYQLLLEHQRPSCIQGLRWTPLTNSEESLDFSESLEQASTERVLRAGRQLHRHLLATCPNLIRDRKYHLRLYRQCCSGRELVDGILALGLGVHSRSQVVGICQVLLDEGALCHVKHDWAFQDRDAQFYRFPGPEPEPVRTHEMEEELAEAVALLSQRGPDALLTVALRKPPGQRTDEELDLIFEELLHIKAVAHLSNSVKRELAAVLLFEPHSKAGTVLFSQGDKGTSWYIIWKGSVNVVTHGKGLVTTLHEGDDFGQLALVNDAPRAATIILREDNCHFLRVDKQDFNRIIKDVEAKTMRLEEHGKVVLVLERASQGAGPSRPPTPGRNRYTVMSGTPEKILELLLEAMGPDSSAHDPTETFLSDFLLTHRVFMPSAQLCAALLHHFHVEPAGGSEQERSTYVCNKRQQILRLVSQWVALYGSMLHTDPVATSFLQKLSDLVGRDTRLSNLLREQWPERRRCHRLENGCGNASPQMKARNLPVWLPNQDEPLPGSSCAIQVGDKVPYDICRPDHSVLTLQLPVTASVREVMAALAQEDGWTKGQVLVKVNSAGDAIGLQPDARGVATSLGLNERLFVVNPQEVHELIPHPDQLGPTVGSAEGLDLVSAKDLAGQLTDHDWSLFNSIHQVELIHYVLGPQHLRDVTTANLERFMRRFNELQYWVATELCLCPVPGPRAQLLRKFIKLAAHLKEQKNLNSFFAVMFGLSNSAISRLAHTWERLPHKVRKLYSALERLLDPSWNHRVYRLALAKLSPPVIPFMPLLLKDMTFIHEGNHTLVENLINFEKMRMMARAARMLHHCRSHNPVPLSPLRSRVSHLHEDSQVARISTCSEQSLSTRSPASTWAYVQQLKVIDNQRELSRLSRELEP
# EPAC2 ag: agonists of human EPAC2 (RAPGEF4); Q8WZA2; EPAC2 activation, biochemical qHTS; response scale: 100% = 6.5 mM cAMP response; Potency, µM (titrated, usually from 154 µM), hits mostly activators; hit rate 0.079% among 360,000; AID 720711; also: nearly all actives have a fitted effect of over 50% in size
#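 Each well held 100 nM EPAC2, 250 nM RAP1B-BODIPY-GDP and 50 uM GDP. Fluorescence, read at 5-min intervals to 30 min, was referenced to a 6.5 mM cAMP positive control.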
# EPAC2 antag: antagonists of human EPAC2. Q8WZA2. EPAC2 GEF exchange of Rap1B-BODIPY-GDP, fluorescence. Potency, µM (titrated, usually from 114 µM), actives largely listed as inhibitors. hit rate 0.18% among 360,000. AID 720708; also: nearly all actives have a fitted effect of over 45% in size
# EPAC1 agonist: activates human EPAC1 exchange factor | Potency, µM (series often up to 154 µM), most hits filed as activators | EPAC1 agonist qHTS, biochemical assay; response scale: 100% = response to 6.5 mM cAMP | AID 720707 | O95398 | hit rate 0.073% among 360,000; also: nearly all actives have a fitted effect of over 60% in size
#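 Compounds were pinned as a concentration titration into mixtures of EPAC1 (100 nM), BODIPY-GDP-loaded Rap1B (250 nM) and GDP (50 uM). After 5 min at room temperature, fluorescence was followed for 30 min; activity was scaled to 6.5 mM cAMP.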
# A number is an active result; i = inactive; ? = inconclusive; nt = not tested or not shown. Calls follow the shape of the dose curve; as a rule, active = well fitted curve in the direction sought with a large enough effect; inconclusive = small, poorly fitted or top-dose-only effect, or another doubt; inactive = no such curve, though single readings can be large; an effect the other way counts as inactive or inconclusive.
SMILES,BRCA1 expr up,USP1 inh,EPAC1 antag,EPAC2 ag,EPAC2 antag,EPAC1 agonist
COC(=O)CCNC(=O)c1ccc2nc(Cc3ccc(OC)c(OC)c3)oc2c1,?,i,i,i,i,i
CC(/C=N\NC(=O)c1cc(C)oc1C)=C\c1ccccc1,2µM,i,i,i,i,i
O=C(O)c1ccc(/C=N/Nc2nc3ccccc3[nH]2)cc1,i,i,i,i,i,i
S=c1[nH]nc(SCc2ccccc2)c2[nH]cnc12,3.5µM,i,i,i,i,i
Cc1ccc2c(c1)Cc1c(nc(-c3ccc(Cl)cc3)nc1SCC(=O)N1CCCCC1)O2,nt,i,nt,nt,nt,nt
COC(=O)c1cccc(CN2C(=O)C(C)Sc3cc(Cl)ccc32)c1 (stereo not given),5µM,nt,i,i,i,i
O=c1oc2ccccc2n1CSc1nc2ccccc2s1,13µM,i,i,i,i,i
COc1cccc2c1C(=O)c1c(O)c3c(c(O)c1C2=O)CC(O)(C(=O)CO)CC3OC1CC(N(C)C)C(O)C(C)O1 (stereo not given),i,?,i,i,i,?
CC(C)CSC1=NSC2=NC(=O)/C(=C\c3coc4ccccc4c3=O)C(=N)N12,i,4.5µM,i,?,i,i
CCCCNc1ncnc2oc(-c3ccco3)c(-c3ccco3)c12,i,nt,nt,nt,nt,nt
O=C(O)CN1C(=O)/C(=C\c2cc(Br)ccc2OCc2ccc(Cl)cc2)SC1=S,i,?,?,i,50.1µM,i
Cc1cc(C)cc(-n2nnc3ccccc3c2=O)c1,i,i,i,i,i,i
O=C(Nc1nnc([C@H]2C[C@H](O)[C@@H](CO)O2)s1)Nc1ccccc1Oc1ccccc1,i,nt,i,i,i,i
CCCC(=O)NC(c1ccc(Cl)cc1Cl)c1ccc2cccnc2c1O (stereo not given),i,i,i,i,i,i
Cc1ccc([C@H]2N[C@]3(CCCN(Cc4ccccc4)C3=O)[C@H]3C(=O)N(C)C(=O)[C@@H]23)cc1,i,i,i,i,i,i
CCn1c(O)c(/C=N/N=C/c2ccc(OC)cc2)c2cc(C3=NNC(=O)CC3)ccc21,i,i,?,100µM,i,i
COc1ccc(Cn2cc(CN3CC(N(C)C)CS3(=O)=O)nn2)cc1 (stereo not given),i,nt,i,i,i,i
Cc1c(C(=O)N2C[C@@H](C)O[C@@H](C)C2)oc2c(F)cccc12,11µM,i,i,i,i,i
CCCN1CCc2c(sc(NC(=O)c3ccc(S(=O)(=O)N(C)c4ccccc4)cc3)c2C(=O)NC)C1,i,?,i,i,i,i
Cn1c(C(=O)N2CCCC(C(=O)O)C2)cc2sccc21 (stereo not given),i,i,i,i,i,i
COc1cc(/C=C(\C#N)C(=O)Nc2cccc(C(=O)O)c2)ccc1OCc1ccc(C)cc1,5µM,i,i,i,i,i
Cn1c(SCc2ccccc2F)nnc1-c1cnccn1,?,i,i,i,i,i
O=C(CCN1C(=O)/C(=C\C=C\c2ccccc2)SC1=S)Nc1cccc(C(=O)O)c1,6.3µM,?,?,i,i,i
Clc1ccc(SCc2cn3ccccc3n2)cc1,5.6µM,i,i,i,i,i
CCC(=O)N(CC)C1=C(O)c2ccccc2C(=O)C1=O,i,25.1µM,i,i,i,i
SMILES,BRCA1 expr up,USP1 inh,EPAC1 antag,EPAC2 ag,EPAC2 antag,EPAC1 agonist
c1cnc(SCCCOc2ccc3ccccc3c2)nc1,11.2µM,i,?,i,i,i
COc1cc(NC(=O)c2cc3c(s2)-c2ccccc2OC3)cc(OC)c1OC,nt,i,nt,nt,nt,nt
O=C1C2C3C=CC(CC3)C2C(=O)N1/N=C/c1c[nH]c2ccccc12 (stereo not given),8.91µM,i,i,i,i,i
O=C(C[n+]1csc2ccccc21)c1ccc(O)c(O)c1,i,nt,nt,nt,nt,nt
COc1ccccc1N1N=C(C(=O)c2ccccc2)C2C(=O)N(c3ccc(Br)cc3)C(=O)C21 (stereo not given),i,?,?,i,45µM,?
Cc1ccnc(NC(=O)Nc2cccc(F)c2)n1,1µM,i,i,i,i,i
O=C(N/N=C/C(Cl)=C/c1ccccc1)c1ccccc1F,10µM,?,?,i,i,i
COc1ccccc1CNC(=O)CCNS(=O)(=O)c1ccc2c(c1)CCCC(=O)N2,i,i,nt,nt,nt,nt
CCOC(=O)c1ccc(N2C(=O)[C@@H](c3ccccc3)[C@H]2c2ccccc2)cc1,i,i,i,i,i,i
CN(C(=O)c1ccco1)c1nnc(-c2ccc(F)cc2)s1,i,i,i,i,i,i
O=C(COC(=O)CNC(=O)c1ccccc1)Nc1ccc(Cl)cn1,i,i,i,i,i,i
COc1ccc(Br)c(Cn2c(C)c(C(=O)NCc3ccc(F)cc3)sc2=O)c1,i,nt,i,i,i,i
CC(Oc1ccc(Cl)cc1Cl)C(=O)Nc1ccncc1 (stereo not given),i,i,i,i,i,i
COc1ccc(Cc2nc3ccc(C(=O)NCCCSC)cc3o2)cc1OC,12.6µM,i,i,i,i,i
CC1=CC(=O)Nc2ncccc2O1,i,i,i,i,i,i
Cc1noc(C)c1S(=O)(=O)N(CC(=O)NCc1ccccc1Cl)c1ccc(C(C)C)cc1,i,i,nt,nt,nt,nt
CCOC(=O)c1ccc(NC(=O)c2nc[nH]c2C(=O)N[C@H](C)CO)cc1,i,i,i,i,i,i
Cc1nc2n(c(=O)c1CCN1CCC(c3noc4cc(F)ccc34)CC1)CCC[C@@H]2O,i,nt,nt,nt,nt,nt
CCC(=O)Nc1ccc(C(=O)Nc2cccc(C)n2)cc1,2.5µM,i,i,i,i,i
Cn1c(SCc2ccccc2F)nnc1-c1ccccn1,11.2µM,i,i,i,i,i
CC(=O)N1CCc2cc(CNS(=O)(=O)c3ccc(Br)s3)ccc21,nt,i,nt,nt,nt,nt
O=[N+]([O-])c1ccc2c(c1)C=C/C2=C\c1ccc(C=S)cc1,5.62µM,nt,nt,nt,nt,nt
O=S(=O)(NCC(c1ccco1)N1CCc2ccccc21)c1ccccc1 (stereo not given),i,i,i,i,i,100µM
CSc1nc2nc(Cl)c(Cl)nc2[nH]1,i,i,i,i,i,i
Cn1c(=O)n(CC(=O)O)c(=O)c2c1nc1n2CCCN1c1ccc(Cl)cc1,i,i,nt,nt,nt,nt
SMILES,BRCA1 expr up,USP1 inh,EPAC1 antag,EPAC2 ag,EPAC2 antag,EPAC1 agonist
CCOc1ccc(NC(=O)c2oc3ccccc3c2NC(=O)Cc2ccc(OC)c(OC)c2)cc1,11µM,i,nt,nt,nt,nt
COc1cccc(/C=N/NC(=O)NC23CC4CC(CC(C4)C2)C3)c1O,i,i,i,i,i,i
CN(C(=O)c1ccco1)c1nc(-c2ccc(F)cc2)cs1,4.5µM,i,i,i,i,i
COc1ccc(-c2csc(NC(=O)CSc3nc(SC)ns3)n2)cc1,i,i,i,i,i,i
COc1ccc(-n2c(C)nn(CCOc3ccccc3)c2=O)cc1,10µM,i,i,i,i,i
CCOC(=O)c1ccc(-c2ccc3c(c2)CCC3)nc1C,10µM,i,i,i,i,i
